Assay results: PubChem BioAssay (Tox21)
Where “and” joins values, the source holds several entries; their conditions need not be identical. Equal values may be shown once. Inconclusive results are not listed. Where a call stands in place of a potency, no number is given. Some structures have more than one record in an assay (separate samples or runs), and their calls can disagree. Calls of active or inactive are those of the source. Calls come from the whole dose curve; as a rule, active = well fitted curve in the direction sought with a large enough effect in the repeat runs; inconclusive = weak or mixed curves; inactive = no such curve, though single readings can be large; an effect the other way counts as inactive or inconclusive.

Experiments:
[1] = Caspase-3/7 induction in CHO-K1 cells by small molecules, qHTS assay (AID 1346980); note: nearly all actives have a fitted effect of over 15% in size
In short: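 Wild-type CHO-K1 cells exposed to compounds for 17hr at 37 C, 5% CO2. Caspase-3/7 activity then measured by Caspase-Glo 3/7 luminescence after 30min at room temperature.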

[2] = Caspase-3/7 induction in HepG2 cells by small molecules, qHTS cell viability counter screen (AID 1346981); note: nearly all actives have a fitted effect of over 30% in size; note: potency is the fitted concentration of half-maximal effect
In short: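 Cell viability is measured as a cytotoxicity counter screen alongside the Caspase-Glo 3/7 readout in identical wells. Wild-type HepG2 cells are treated with test compounds for 16 hr at 37 C before CellTiter-Fluor addition and a 1-hr incubation.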

[3] = molecular target: Nuclear receptor subfamily 1 group I member 2 (Homo sapiens) (UniProt O75469); assay: Human pregnane X receptor (PXR) small molecule agonists, qHTS assay (AID 1346982); note: nearly all actives have a fitted effect of over 35% in size; note: potency is the fitted concentration of half-maximal effect
Chain of Nuclear receptor subfamily 1 group I member 2 (Homo sapiens) (O75469 whole entry, looked up): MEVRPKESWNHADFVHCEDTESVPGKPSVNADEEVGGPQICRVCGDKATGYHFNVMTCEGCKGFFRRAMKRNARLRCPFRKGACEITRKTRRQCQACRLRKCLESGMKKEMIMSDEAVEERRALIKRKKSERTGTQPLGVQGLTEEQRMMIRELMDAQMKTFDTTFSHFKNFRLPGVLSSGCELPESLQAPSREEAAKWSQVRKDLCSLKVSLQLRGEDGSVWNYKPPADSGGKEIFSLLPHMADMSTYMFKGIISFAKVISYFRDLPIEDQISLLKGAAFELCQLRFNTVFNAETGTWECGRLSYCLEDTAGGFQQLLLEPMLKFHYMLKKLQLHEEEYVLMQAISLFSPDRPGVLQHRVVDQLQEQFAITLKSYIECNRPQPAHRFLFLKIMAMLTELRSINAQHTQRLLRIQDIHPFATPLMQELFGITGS
In short: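 Cells: HepG2 stably carrying PXR-Luc. Medium held 5% charcoal-stripped FBS. Compounds in DMSO added after 5 hr plating, incubated 24 hr, then luminescence quantified with ONE-Glo.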

[4] = molecular target: Nuclear receptor subfamily 1 group I member 2 (Rattus norvegicus) (UniProt Q9R1A7); assay: Rat pregnane X receptor (rPXR) activation by small molecules, qHTS assay (AID 1346983); settings: rPXR luciferase reporter cells, One-Glo luminescence, 24 h; stronger effect = higher value; note: nearly all actives have a fitted effect of over 20% in size
Chain of Nuclear receptor subfamily 1 group I member 2 (Rattus norvegicus) (Q9R1A7 whole entry, looked up): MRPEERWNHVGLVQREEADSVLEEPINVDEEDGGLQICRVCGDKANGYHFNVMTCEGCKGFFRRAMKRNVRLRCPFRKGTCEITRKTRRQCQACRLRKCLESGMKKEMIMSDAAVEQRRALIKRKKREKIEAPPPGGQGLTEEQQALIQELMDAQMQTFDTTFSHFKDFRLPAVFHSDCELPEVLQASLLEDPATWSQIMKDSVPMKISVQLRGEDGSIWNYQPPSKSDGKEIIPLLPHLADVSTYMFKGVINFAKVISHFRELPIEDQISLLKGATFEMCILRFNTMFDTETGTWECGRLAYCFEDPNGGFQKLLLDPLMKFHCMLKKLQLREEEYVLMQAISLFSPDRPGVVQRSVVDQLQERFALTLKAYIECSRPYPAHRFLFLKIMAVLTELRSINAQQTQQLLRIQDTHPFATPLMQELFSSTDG
In short: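 Cell-based rPXR activation assay: rPXR cells, 2,000 per well, rested 5hr at 37 C, then exposed to compounds in DMSO for 24 hr at 37 C. Luciferase activity read by One-Glo luminescence after 30 min at room temperature.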

[5] = molecular target: Nuclear receptor subfamily 1 group I member 2 (Homo sapiens) (UniProt O75469); assay: CYP3A4 induction through human pregnane X receptor (PXR) by small molecules, qHTS assay (AID 1346984); note: nearly all actives have a fitted effect of over 40% in size
In short: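 Quantitative HTS in DPX-2 cells, i.e. HepG2 transfected with PXR response element and CYP3A4-promoter luciferase. Compounds in DMSO incubated 24hr at 37C; then P450-Glo CYP3A4 substrate, 3uM final, 3hr; One-Glo luminescence.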

[6] = molecular target: Nuclear receptor subfamily 1 group I member 2 (Homo sapiens) (UniProt O75469); assay: Human pregnane X receptor (PXR) activation by small molecules, qHTS assay (AID 1346985); note: nearly all actives have a fitted effect of over 40% in size
In short: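 DPX-2 cells (HepG2 co-transfected with a PXR response element and a CYP3A4-promoter luciferase construct) were seeded at 2,000 per well, rested 5 hr at 37C, then exposed to DMSO-dissolved compounds for 24 hr. Activation was read as luciferase luminescence.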

[7] = molecular target: Cytochrome P450 2D6 (Homo sapiens) (UniProt P10635); assay: Cytochrome P450 Family 2 Subfamily D Member 6 (CYP2D6) small molecule antagonists: luciferase reporter qHTS assay (AID 1671196); note: nearly all actives have a fitted effect of over 50% in size; note: potency is the fitted concentration of half-maximal effect
Chain of Cytochrome P450 2D6 (Homo sapiens) (P10635 whole entry, looked up): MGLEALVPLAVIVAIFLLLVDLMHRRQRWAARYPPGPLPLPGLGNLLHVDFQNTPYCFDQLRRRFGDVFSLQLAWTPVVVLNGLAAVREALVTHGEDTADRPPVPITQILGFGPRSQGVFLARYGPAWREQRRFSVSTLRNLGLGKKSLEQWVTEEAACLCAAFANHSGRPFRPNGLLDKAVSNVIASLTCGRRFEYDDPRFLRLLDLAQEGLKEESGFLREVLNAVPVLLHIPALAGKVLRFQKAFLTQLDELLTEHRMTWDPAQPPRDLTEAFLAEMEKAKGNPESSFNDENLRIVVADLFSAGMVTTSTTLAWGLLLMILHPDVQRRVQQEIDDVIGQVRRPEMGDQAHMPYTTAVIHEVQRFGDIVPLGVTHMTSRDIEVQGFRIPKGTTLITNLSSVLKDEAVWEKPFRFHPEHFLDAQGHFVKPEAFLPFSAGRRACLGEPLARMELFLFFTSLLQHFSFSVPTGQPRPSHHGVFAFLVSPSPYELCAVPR
In short: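 Enzyme and proluciferin substrate were first combined with test chemical for 10 min at room temperature. Adding NADPH regeneration solution started a 1 h reaction, stopped with luciferin detection reagent and read by luminescence 20 min later.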

[8] = molecular target: Cytochrome P450 2C19 (Homo sapiens) (UniProt P33261); assay: Cytochrome P450 Family 2 Subfamily C Member 19 (CYP2C19) small molecule antagonists: luciferase reporter qHTS assay (AID 1671197); note: nearly all actives have a fitted effect of over 65% in size; note: potency is the fitted concentration of half-maximal effect
Chain of Cytochrome P450 2C19 (Homo sapiens) (P33261 whole entry, looked up): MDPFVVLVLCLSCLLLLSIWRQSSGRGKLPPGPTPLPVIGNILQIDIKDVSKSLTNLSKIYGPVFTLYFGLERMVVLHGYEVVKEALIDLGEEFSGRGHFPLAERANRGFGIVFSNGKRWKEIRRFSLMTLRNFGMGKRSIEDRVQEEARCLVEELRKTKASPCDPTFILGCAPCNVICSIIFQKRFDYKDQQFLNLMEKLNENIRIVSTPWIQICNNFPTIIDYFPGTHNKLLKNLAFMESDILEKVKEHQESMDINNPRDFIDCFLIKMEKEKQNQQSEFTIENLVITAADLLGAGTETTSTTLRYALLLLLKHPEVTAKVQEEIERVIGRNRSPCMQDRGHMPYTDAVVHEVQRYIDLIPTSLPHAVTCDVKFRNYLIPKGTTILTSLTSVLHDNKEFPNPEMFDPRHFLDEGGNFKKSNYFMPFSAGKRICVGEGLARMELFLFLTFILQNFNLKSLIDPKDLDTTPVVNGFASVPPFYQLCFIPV
In short: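 P450-Glo CYP2C19 screening system; proluciferin substrate; DMSO compound stocks; 10 min RT preincubation; NADPH regeneration, 1 h at 37C; luciferin detection reagent, 20 min RT; luminescence as RLU.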

[9] = molecular target: Cytochrome P450 2C9 (Homo sapiens) (UniProt P11712); assay: Cytochrome P450 Family 2 Subfamily C Member 9 (CYP2C9) small molecule antagonists: luciferase reporter qHTS assay (AID 1671198); note: nearly all actives have a fitted effect of over 50% in size; note: potency is the fitted concentration of half-maximal effect
Chain of Cytochrome P450 2C9 (Homo sapiens) (P11712 whole entry, looked up): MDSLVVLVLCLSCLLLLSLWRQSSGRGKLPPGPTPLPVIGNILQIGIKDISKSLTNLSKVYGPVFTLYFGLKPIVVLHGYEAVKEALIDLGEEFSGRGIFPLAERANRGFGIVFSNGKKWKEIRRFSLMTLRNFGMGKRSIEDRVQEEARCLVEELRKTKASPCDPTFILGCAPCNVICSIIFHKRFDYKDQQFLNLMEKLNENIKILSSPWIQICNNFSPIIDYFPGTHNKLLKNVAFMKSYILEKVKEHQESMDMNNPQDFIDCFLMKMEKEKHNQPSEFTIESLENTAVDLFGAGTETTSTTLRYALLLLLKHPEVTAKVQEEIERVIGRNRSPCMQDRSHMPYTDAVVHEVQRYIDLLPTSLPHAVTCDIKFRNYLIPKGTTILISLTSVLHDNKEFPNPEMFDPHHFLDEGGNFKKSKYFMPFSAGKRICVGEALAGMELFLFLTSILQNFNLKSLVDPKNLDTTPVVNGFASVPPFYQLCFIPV
In short: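 P450-Glo proluciferin substrate with CYP2C9 enzyme; 10 min RT preincubation, then NADPH regeneration 1 h at 37C; luciferin detection reagent 20 min RT, luminescence in relative luminescence units.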

Structure (SMILES) | outcome [1] | Potency [2] | Potency [3] | max activation [4] | outcome [5] | Potency [6] | Potency [7] | Potency [8] | Potency [9]
NC(=O)c1ccccc1O | inactive | inactive | inactive | -6.5% (inactive) | inactive | inactive | inactive | inactive | inactive
O=C(c1ccccc1)C(O)c1ccccc1 (stereo unspecified) | inactive | inactive | inactive | -4.09% (inactive) | inactive | inactive | 39.6 µM (active) and inactive | 17.7 µM (active) and 31.7 µM (active) and 8.71 µM (active) | inactive
O=C1NC(=O)c2ccccc21 | inactive | inactive | inactive and 31.4 µM (active) | – | – | – | inactive | inactive | inactive
COc1c2occc2cc2ccc(=O)oc12 | inactive | inactive | 61.5 µM (active) and 48.6 µM (active) | – | – | – | – | – | 5.06 µM (active) and 10 µM (active) and 4.9 µM (active)
O=C1CN(/N=C/c2ccc([N+](=O)[O-])o2)C(=O)N1 | inactive | 48.4 µM (active) and 61.1 µM (active) and 29.8 µM (active) | inactive | -5.45% (inactive) | inactive | inactive | inactive | 79.4 µM (active) and inactive | inactive
Cc1cc(=O)[nH]c(=S)[nH]1 | inactive | inactive | inactive | -8.17% (inactive) | inactive | inactive | inactive | inactive | inactive
O=C(O)/C=C\C(=O)O | inactive | inactive | – | – | – | – | 25.2 µM (active) and inactive | 41.3 µM (active) and inactive | inactive
CNC[C@H](O)c1cccc(O)c1 | inactive | inactive | – | -0.862% (inactive) | – | – | – | – | –
C1N2CN3CN1CN(C2)C3 | inactive | inactive | inactive | – | – | – | inactive | inactive | inactive
CC(O)CN(CCN(CC(C)O)CC(C)O)CC(C)O (stereo unspecified) | inactive | inactive | inactive | -4.71% (inactive) | inactive | inactive | 36.2 µM (active) | inactive | inactive
CCCCC1C(=O)N(c2ccccc2)N(c2ccccc2)C1=O | inactive | inactive | 27.1 µM (active) and 24.3 µM (active) | – | – | – | inactive | 5.6 µM (active) and 25.2 µM (active) | 9.96 µM (active) and 31.7 µM (active) and 17.4 µM (active)
Nc1ccc(O)c(C(=O)O)c1 | inactive | inactive | inactive | – | – | – | – | 79 µM (active) and 31.7 µM (active) and inactive | 62.7 µM (active) and 63.3 µM (active)
CCCCCCCCCCCCCCCC(=O)O | inactive | inactive | inactive | – | inactive | inactive | inactive | 80.5 µM (active) and inactive | inactive
NC(=O)c1cnccn1 | inactive | inactive | inactive | – | – | – | 19.7 µM (active) and inactive | inactive | inactive
C[C@]12C=CC(=O)C=C1CC[C@@H]1[C@@H]2[C@@H](O)C[C@@]2(C)[C@H]1CC[C@]2(O)C(=O)CO | inactive | inactive | inactive | – | – | inactive | inactive | 78.6 µM (active) and inactive | 62.4 µM (active) and inactive
O=S(=O)(O)NC1CCCCC1 | inactive | inactive | – | -1.36% (inactive) | – | – | – | – | –

Structure (SMILES) | outcome [1] | Potency [2] | Potency [3] | max activation [4] | outcome [5] | Potency [6] | Potency [7] | Potency [8] | Potency [9]
Cc1cc(=O)n(-c2ccccc2)n1C | inactive | inactive | inactive | – | – | – | inactive | inactive | –
COc1ccc2[nH]cc(CCNC(C)=O)c2c1 | inactive | inactive | 62.1 µM (active) | – | – | – | – | – | 32.2 µM (active) and 35.6 µM (active)
CC(=O)NS(=O)(=O)c1ccc(N)cc1 | inactive | inactive | inactive | – | – | – | inactive | inactive | –
O=C(O)c1[nH]n(-c2ccc(S(=O)(=O)O)cc2)c(=O)c1N=Nc1ccc(S(=O)(=O)O)cc1 | inactive | 29.8 µM (active) and 27.4 µM (active) and 50.9 µM (active) | inactive | – | – | – | inactive | inactive and 79.9 µM (active) and 29.6 µM (active) | inactive and 18.7 µM (active)
O=C(O)c1cccc([N+](=O)[O-])c1 | inactive | inactive | – | – | – | – | inactive | inactive | inactive
O=C(C1CCCCC1)N1CC(=O)N2CCc3ccccc3C2C1 (stereo unspecified) | inactive | inactive | 30.6 µM (active) | – | – | – | inactive | 7.95 µM (active) and 17.8 µM (active) and 9.77 µM (active) | inactive
O=S(=O)(O)c1ccc2cc(O)ccc2c1 | inactive | inactive | inactive | – | – | – | inactive | inactive and 71.6 µM (active) and 79.6 µM (active) | inactive
O=C(O)CS | inactive | inactive | inactive | – | – | – | inactive | inactive | inactive
Cn1c(=O)c2[nH]cnc2n(C)c1=O | inactive | inactive | inactive | – | – | – | inactive | inactive | –
O=C(O)CCCCC(=O)O | inactive | inactive | inactive | -1.24% (inactive) | inactive | inactive | inactive | inactive | inactive
CCCC(CCC)C(=O)O | inactive | inactive | inactive | 6.66% (inactive) | inactive | inactive | inactive | inactive | 79.6 µM (active) and inactive
C/C=C/c1ccc(OC)cc1 | inactive | inactive | inactive | -1.43% (inactive) | inactive | inactive | inactive | inactive and 21.9 µM (active) | inactive and 13.8 µM (active)
NC(N)=O | inactive | inactive | 9.16 µM (active) and inactive | -2.71% (inactive) | inactive | inactive | inactive | inactive | inactive
Nc1ccc(S(=O)(=O)c2ccc(N)cc2)cc1 | inactive | inactive | inactive | – | – | – | inactive | – | inactive
Cc1ccccc1C(OCCN(C)C)c1ccccc1 (stereo unspecified) | inactive | inactive | inactive and 9.69 µM (active) | -0.826% (inactive) | inactive | inactive | – | inactive | inactive
O=C(O)CCCCCCCC(=O)O | inactive | inactive | inactive | – | – | – | inactive | inactive | –
